About 31,000 (8.9%) of roughly 350,000 compounds were called active. About 15% were inconclusive and are not listed. The sample as a whole holds a higher share of actives than the screen did. A number with no mark means an inactive call. The call rests on the fitted dose curve; in most records, active means well fitted inhibition curve with a large enough effect; inconclusive means small, poorly fitted or top-dose-only effect; inactive means no such curve, though single readings can be large or run the other way.
On the % scale 0 is the no-effect control and ±100 the full control effect; potency means the concentration at half of the fitted maximal effect.

The target in this experiment is Histone-lysine N-methyltransferase EHMT2 (Homo sapiens) (UniProt Q96KQ7). Kind of experiment: qHTS Assay for Inhibitors of Histone Lysine Methyltransferase G9a. Further: nearly all actives have a fitted effect of over 75% in size. The note with it: G9a H3K9 monomethylation, AlphaScreen, 2 h; series mostly up to 59 µM. The text has this: Methylated lysines, on the N-terminal tails of histone proteins serve as epigenetic markers to recruit factors that can then modify local chromatin structure to lead to functional consequences. G9a and other members of the SUV39 family of the SET domain-containing superfamily of histone lysine methyltransferases (HMT) have been identified to specifically methylate Lys9 of histone H3 (H3K9). G9a catalyzes the mono- and di-methylation of H3K9 in mammalian euchromatic regions, where the resulting H3K9me2 is indicative of transcriptional repression. […] The inhibition of G9a will result in transcriptional activation and work synergistically with DNA methyltransferase and histone deacetylase inhibitors, to kill cancer cells. This qHTS assay for identification of G9a inhibitors is a chemiluminescence based AlphaScreen (PerkinElmer). Methylation of biotinylated-histone peptide is measured through specific antibody-based detection, in conjunction with streptavidin-coated donor and anti-IgG antibody-coated acceptor beads. The method is particularly well suited for detection of inhibitors acting by the desired histone peptide competitive mechanism and is applicable to testing other HMTs. Although AlphaScreen has significant advantages with its utility in a variety of epigenetic target assays, the primary screening data provided in this deposition should be used with caution due to the prevalence of screening artifacts. An AlphaScreen counterscreen is highly recommended to be run against any putative actives to eliminate non specific artifacts. Alternatively, one can use other AlphaScreen assays in PubChem to filter out promiscuous hits. Quinn et al. A chemiluminescence-based method for identification of histone lysine methyltransferase inhibitors. Mol Biosyst 6(5): 782-8. 2010. PMID: 20567762 [2] Baell,Holloway. New substructure filters for removal of pan assay interference compounds (PAINS) from screening libraries and for their exclusion in bioassays. J Med Chem. 53(7):2719-40. 2010. PMID: 20131845 NIH Molecular Libraries Probe Production Network [MLPCN] NIH Chemical Genomics Center [NCGC] Structural Genomics Consortium (SGC) NIH Grant: 5U54 MH084681-02
Histone-lysine N-methyltransferase EHMT2 (Homo sapiens), sequence (Q96KQ7 913-1193 limits assumed): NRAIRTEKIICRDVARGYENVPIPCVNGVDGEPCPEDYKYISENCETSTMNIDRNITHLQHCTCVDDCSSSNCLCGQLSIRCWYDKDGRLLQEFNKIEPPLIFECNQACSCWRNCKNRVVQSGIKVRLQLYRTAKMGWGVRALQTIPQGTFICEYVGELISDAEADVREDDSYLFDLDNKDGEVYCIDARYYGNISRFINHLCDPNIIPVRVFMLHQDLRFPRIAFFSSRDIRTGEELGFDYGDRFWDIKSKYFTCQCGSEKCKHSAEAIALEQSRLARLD
To each well of a 1,536w plate, 2ul of HMT enzyme (final 20nM) were added, using a nanoliter dispenser. The G9a- and GLP-inhibitor BIX-01294 (CID: 25150857) are used as an intraplate control, with a 16-point titration in duplicate. A Kalypsys pin-tool transferred 23nl of library compound solution in DMSO to each well. Following a 15 min incubation of enzyme with compounds at room temperature, 1ul mixture of b-H3K9 peptide substrate (final 500nM) and SAM cofactor (final 20uM) were added. Reactions were allowed to proceed at room temperature for 2 hours. Methylated b-H3K9 peptide product was detected with 0.5 ug/mL rabbit polyclonal anti-monomethyl histone H3K9 antibody (Abcam Inc., Cambridge, MA) and 20 ug/mL each streptavidin-coated donor and anti-rabbit IgG acceptor AlphaScreen beads. Antibody and beads were added in a 1ul dispense, for a final volume of 4ul, and plates were incubated, protected from the light, for 10 min at room temperature. Microplates were then read on an EnVision multilabel plate reader using the 1,536 plate HTS AlphaScreen aperture (excitation time 80 ms, measurement time 240 ms).
A general note: Quantitative high-throughput screening tests each substance at several concentrations.
Take `Cc1ccc(NC(=S)N(CCCN2CCCC2)Cc2cccn2Cc2ccc(Cl)cc2)cc1`: the Potency was 50.1 µM (active).
In the case of `Cc1ccc(OCC(=O)Nc2ccccc2C(=O)NC2CC2)cc1C`, the activity, negative = inhibition is 35% [at 102 µM].
As for `CCCCn1c(N)c(N(CCOC)C(=O)c2sc3ccccc3c2Cl)c(=O)[nH]c1=O`, the activity, negative = inhibition is 0.384% [at 0.501 µM].
In the case of `O=C(/C=C/c1ccc(Cl)cc1Cl)NCc1ccco1`, the activity, negative = inhibition was 2.18% [at 0.501 µM].
Turning to `CCn1cc2nc(SCc3cccc(F)c3)n(CCc3ccccc3)c(=O)c2n1`, the Potency entry is “inactive”.
On to `CNc1ccc(NC(C)=O)cc1[N+](=O)[O-]`, for which the activity, negative = inhibition is -49.9% [at 102 µM].
On to `CCOc1ccc(N(CC)C(=O)C2CCN(S(=O)(=O)c3cccc4nonc34)CC2)cc1`, for which the Potency result is “inactive”.
In the case of `COC(=O)C(C)C1Sc2ccccc2NC1=O` (stereo not drawn), the activity, negative = inhibition is 14.7% [at 12.7 µM].
Consider `COc1ccc(NC(=O)CCNS(=O)(=O)c2ccc3c(c2)c(=O)n(C)c(=O)n3C)cc1OC`, for which the activity, negative = inhibition is 4.33% [at 102 µM].
Regarding `Cc1ccc(N(C(=O)c2snc(C(N)=O)c2N)C(C(=O)NCC2CCCO2)c2c[nH]c3ccccc23)cc1` (stereo not drawn), the Potency entry is “inactive”.
Still for that read-out and setting: as for `CC(=O)c1ccc2c(ccc3ccccc32)c1`, the entry is “inactive”.
As to `O=C(Nc1cc(-c2ccccc2)nn1-c1ccccc1F)c1ccc([N+](=O)[O-])cc1`, the activity, negative = inhibition was -22.8% [at 12.7 µM].
As for `CCn1c(CSCc2c(Cl)cccc2Cl)n[nH]c1=S`, the Potency was 2.82 µM (active).
The same measure, in the same setting: as for `CCC(C)c1ccc2oc(-c3ccc(NC(=O)c4cc5ccccc5o4)cc3)nc2c1` (stereo not drawn), the entry is “inactive”; as for `CC(OC(=O)Cc1ccc(F)cc1)C(=O)N1CCc2ccccc21` (stereo not drawn), “inactive”; as for `COc1cccc(C(=O)NNC(=O)c2cccc(F)c2)c1`, “inactive”.
With `COc1cccc(NC(=O)CC2C(=O)NCCN2C(=S)Nc2ccc(F)cc2)c1` (stereo not drawn), the Potency result was “inactive”.
In the case of `Cc1ccc(C(=O)c2c(NC(=O)c3ccncc3)sc3c2CCCC3)cc1`, the Potency is 15.8 µM (active).
In the case of `Cc1ccnc(NC(=O)CCNS(=O)(=O)c2ccc(C)c(C)c2)c1`, the Potency entry is “inactive”.
Same read-out and setting: the result for `CCOc1cccc(=O)c2c(C)n(CC3CCCO3)c(C)c12` (stereo not drawn) reads 70.8 µM (active).
With `CCOC(=O)C(Cc1ccccc1)NC(=O)CCc1c(C)nc2c(c(C)nn2-c2ccc(C)c(C)c2)c1C` (stereo not drawn), the Potency entry is “inactive”.
On the same count and under the same terms, as for `CCC(=O)Nc1ccc(C(=O)N2CCN(C(=O)c3ccco3)CC2)cc1`, the entry is “inactive”.
For the compound `COc1ccc(CNc2nc(-c3ccc(Cl)cc3)nn2S(=O)(=O)c2ccc(C)cc2)cc1`, the Potency result was “inactive”.
On the same count and under the same terms, the result for `O=C(C[n+]1ccccc1)N/N=C/c1ccc(O)cc1` reads “inactive”; that for `COc1ccc(-c2cn(-c3ccc(OC)cc3)c(=S)[nH]2)cc1`, 1.41 µM (active).
Take `Cc1ccc(C2SCC(=O)N2c2ccccc2)cc1` (stereo not drawn): the Potency entry was “inactive”.
For the compound `Cc1ccc(NNC(=O)C2CCC2)cc1C`, the Potency is 11.2 µM (active).
Same read-out and setting: the result for `Cc1nnc(NC(=O)C(c2ccccc2)c2ccccc2)s1` reads “inactive”.
On to `COc1ccccc1Nc1nc(N)nc(N)c1S(=O)(=O)c1ccccc1`, for which the Potency entry is “inactive”.
On to `COc1ccc(N2CCN(C(=O)CSCc3nc(-c4ccccc4Cl)oc3C)CC2)cc1`, for which the Potency entry is “inactive”.
In the case of `CCCCOc1ccc(-c2ncc(C(=O)OCC)c(N)n2)cc1`, the activity, negative = inhibition was 6.88% [at 12.7 µM].
On the same count and under the same terms, as for `Cc1nnc(SCC(=O)Nc2cccc(N)c2)n1-c1ccccc1`, the figure is 10.8% [at 102 µM].
Turning to `CCN(CC)CCNS(=O)(=O)c1ccc(/C=C/C(=O)O)cc1`, the Potency is 39.8 µM (active).
Same read-out and setting: the result for `CCOC(=O)Cn1c(SC)nc2sc3c(c2c1=O)CC(C)(C)OC3` reads “inactive”.
On to `CN(Cc1ccccc1)C(=O)c1cc2c(=O)n(C)c3ccccc3c2s1`, for which the Potency result is “inactive”.
For the compound `CC(=O)NCCC(=O)Nc1cc(S(=O)(=O)N2CCOCC2)ccc1N1CCOCC1`, the activity, negative = inhibition was -0.39% [at 102 µM].
The same measure, in the same setting: the result for `COc1ccc(C=Nc2cccc3ncccc23)cc1` reads -38.4% [at 102 µM].
Consider `O=C(N/N=C/c1ccc(Br)o1)c1cncc(Br)c1`, for which the Potency entry was “inactive”.
Still for that read-out and setting: the result for `CCOc1ccc(OCC)c(NC(=O)C(NS(=O)(=O)c2ccc3c(c2)oc(=O)n3C)C(C)C)c1` (stereo not drawn) reads 56.2 µM (active); that for `CCCCc1nc2cc(C(=O)NCCc3cnn(C)c3)ccc2o1`, “inactive”; that for `CC(C)c1ccc(NC(=O)Cn2nnc(C(=O)NCCc3ccccc3)c2N)cc1`, “inactive”.
The same measure, in the same setting: the result for `CCCC[C@H]1C(=O)N(c2ccccc2)N(c2ccc(O)cc2)C1=O` reads 7.94 µM (active).
On to `O=C(COC(=O)CNC(=O)C1CCCCC1)Nc1cccc(F)c1`, for which the activity, negative = inhibition was -1.37% [at 12.7 µM].
On to `Nc1ccc2nc3c(=O)[nH]c(=S)[nH]c3nc2c1`, for which the Potency is 10 µM (active).
As for `COc1ccc(N(Cc2cc3ccc(C)cc3[nH]c2=O)S(=O)(=O)c2ccccc2)cc1`, the Potency entry was “inactive”.
Consider `O=c1c(-c2ccccc2)cnc2n1CCS2`, for which the activity, negative = inhibition was 20.8% [at 12.7 µM].
`O=C(COC(=O)Cn1[nH]c(=O)c2ccccc2c1=O)Nc1c(Cl)cccc1C(F)(F)F`: the activity, negative = inhibition was 2.11% [at 0.501 µM].
For the compound `O=C(CCS(=O)(=O)c1ccccc1)NC1CCCC1`, the activity, negative = inhibition was -7.56% [at 102 µM].

Source of the values: PubChem BioAssay AID504332 (National Center for Advancing Translational Sciences (NCATS), 2011).
